# Measured values published in PubChem BioAssay AID589 (National Center for Advancing Translational Sciences (NCATS), 2007).
# Hit rate of the full screen: of about 59,000 compounds, about 6,200 (11%) were called active. About 9% were inconclusive and are not listed. No stated cut-off is given here; in the data, active means max dye-equivalent concentration above about 10 nM; inconclusive means mostly about 1.1 nM to 9.6 nM; inactive means weaker than that. The entries come from a sample that favours actives as a whole. Some compounds were tested as several samples or in several runs, with calls that do not always agree.
# Experiment: qHTS Assay for Spectroscopic Profiling in 4-MU Spectral Region
# Conditions: compound autofluorescence, 340/450 nm, 4-MU equivalents; hits give high values
# Method in brief: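 Compounds in 100 mM Tris, pH 8.0, sat 15 min at room temperature before fluorescence was read at 340 nm excitation/450 nm emission; a per-plate six-point 4-MU standard curve converted signals to dye-equivalent concentration at each compound concentration.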
Compound,max dye-equivalent concentration,outcome
Fc1ccc2nc(N3CCCCC3)sc2c1,inactive,–
Cc1cc(C(=O)Nc2c(C)n(C)n(-c3ccccc3)c2=O)cs1,inactive,–
CCOC(=O)c1ccc(N2C(=O)CC(Sc3nc(O)c(CC)c(=O)[nH]3)C2=O)cc1 (centres undefined),inactive,–
CCOC(=O)C1(C(F)(F)F)N=C(N(C)C)OC(N(C)C)=N1,inactive,–
Cc1ccc(C(C(=O)NCc2ccco2)N(CC2CCCO2)C(=O)Cn2nnc3ccccc32)cc1 (centres undefined),inactive,–
CS(=O)(=O)N(CC(=O)N1CCN(Cc2ccc3c(c2)OCO3)CC1)c1ccc2c(c1)OCO2,inactive,–
O=c1[nH][nH]c(=O)c2cc(N3CCCC3)ccc12,53 nM (active),–
Cc1cccc(CNc2ccnc(-c3cccnc3)n2)c1,inactive,–
CC(=NCc1ccco1)C1=C(O)c2ccccc2C1=O,inactive,–
CCOC(=O)c1[nH]c2ccc(OC)cc2c1NC(=O)CCN1CCN(Cc2ccccc2)CC1,57 nM (active),–
COC(=O)C1(S(=O)(=O)C2(C(=O)OC)CCCC2)CCCC1,inactive,–
CCC(=O)Nc1sc(C(=O)N2CCCCC2)c(C)c1C#N,inactive,–
O=C(CCN1C(=O)c2ccncc2C1=O)Nc1ccc2c(c1)OCCO2,inactive,–
CCNC(=O)c1c(O)c2cccc3c2n(c1=O)CC3,17 nM (active),–
CC(=O)c1c(N2CCOCC2)nc(=S)n(-c2cc(C)ccc2C)c1C,inactive,–
Nc1nc2c(ncn2[C@H]2CC[C@@H](CO)O2)c(=O)n1C(=O)c1ccccc1,inactive,–
CCCn1c(SCC(=O)N2CCc3ccccc32)nnc1-c1ccncc1,inactive,–
CCOc1cc(C(=O)N2CCc3cc(OC)c(OC)cc3C2)ccc1OC(F)F,inactive,–
COc1ccc(C(c2nnnn2Cc2cccs2)N2CCN(c3ccccc3)CC2)cc1OC (centres undefined),inactive,–
COc1ccccc1N1CCN(Cc2nnnn2CCc2ccccc2)CC1,inactive,–
CC(C)c1ccc(N2CC(C(=O)Nc3nccs3)CC2=O)cc1 (centres undefined),inactive,–
c1ccc(-c2[nH]ncc2-c2nc3ccccc3[nH]2)cc1,inactive,–

Compound,max dye-equivalent concentration,outcome
O=C(CC(Cc1ccccc1)C(=O)O)NCCc1ccc2c(c1)OCO2 (centres undefined),inactive,–
Cc1ccc2c(c1)C(O)(CC(=O)c1cccnc1)C(=O)N2 (centres undefined),inactive,–
CNC(=O)c1cc2c(ccc3ccccc32)oc1=N,9900 nM (active),–
C[C@]1(O)CC[C@H]2[C@H]3CC=C4N5CCN=C5CC[C@@]4(C)[C@H]3CC[C@@]21C,inactive,–
Cc1cccc(NC(=O)C2CCCN2S(=O)(=O)c2ccc(F)cc2)c1C (centres undefined),inactive,–
O=C(O)Cc1ccc(-c2ccccc2)cc1,49 nM (active),inactive
C=CCn1c(=O)c2ccccc2n2c(SCC(=O)N3CCCc4ccccc43)nnc12,inactive,–
CCOc1ccc(C(C)C)cc1S(=O)(=O)n1nc(C)cc1C,inactive,–
CC(C)(C)c1nc(NCC2CCCO2)c2nnn(Cc3ccccc3)c2n1 (centres undefined),inactive,–
CCOC(=O)c1[nH]c2ccccc2c1N=C(C)N(CC)CC,inactive,–
CC1(C)Cc2ccccc2-c2nc(CN3CCOCC3)[nH]c(=O)c21,inactive,–
COc1cccc(Oc2ccc(N)cc2)c1,inactive,–
COc1ccc(CCNC(=O)CSc2nnc(-c3cccc(F)c3)o2)cc1OC,inactive,–
COc1ccc(/C(O)=C2/C(=O)C(=O)N(CCCN(C)C)C2c2ccccc2)cc1OC (centres undefined),inactive,–
Cn1c(COc2ccc(Cl)cc2)nc2ccccc2c1=O,inactive,–
Cc1cc(Cl)ccc1OCC(=O)Oc1c(Cl)c(Cl)c(Cl)c(Cl)c1Cl,inactive,–
CC(=O)N=c1ncn(CC(COC(C)=O)OC(C)=O)c2nc[nH]c12 (centres undefined),inactive,–
c1coc(-c2nc3nc4ccccc4n3nc2-c2ccco2)c1,inactive,–
CCOC(=O)c1ccc(NC(=O)CS(=O)(=O)c2cn(CC)c3ccccc23)cc1,inactive,–
COc1ccc2[nH]c3cc4c(=O)c5cc(OC)ccc5[nH]c4cc3c(=O)c2c1,inactive,–
Cc1cc(C)n2nc(C(=O)Oc3ccc4c(c3)OCO4)nc2n1,inactive,–
O=C(c1cnccn1)N1CCC2(CCCN(Cc3ccccc3)C2)CC1,inactive,–

Compound,max dye-equivalent concentration,outcome
Cc1nc2cnc(Nc3ccccc3)nc2n(C[C@H]2CCCO2)c1=O,inactive,–
CCOC(=O)N1CCC(NC(=O)CCc2cn(C)c3ccccc23)CC1,380 nM (active),–
CCCSC1=C(C#N)C(c2ccccc2C)C(C(=O)OC)C(=O)N1 (centres undefined),inactive,–
FC(F)Oc1ccccc1C1CC(c2ccc(Br)s2)Nc2ncnn21 (centres undefined),inactive,–
CCc1c(C)sc(NC(=O)c2ccc(Br)o2)c1C(=O)OC,96 nM (active),–
Cc1c(S(=O)(=O)O)ccc(N=Nc2c(O)c(C(=O)O)cc3ccccc23)c1Cl,11 nM (active),–
Cn1c(=O)cc(OCCCC(=O)N2CCN(c3ccccn3)CC2)c2ccccc21,inactive,–
O=C(O)C1CCN(S(=O)(=O)N2CCOCC2)CC1,inactive,–
Oc1ccccc1CNCc1ccccc1O,inactive,–
Cc1noc(C)c1C(=O)OCC(=O)/C=C1\N(C)c2ccccc2C1(C)C,150 nM (active),–
CCOC(=O)C1CCN(C(=O)C2CCN(S(=O)(=O)CC)CC2)CC1,inactive,–
c1ccc(-c2nnc3n2NC(c2ccc4c(c2)OCO4)S3)cc1 (centres undefined),inactive,–
Cc1ccc2nc(-c3ccc(SCC(=O)Nc4cc(C)on4)nc3)[nH]c2c1,33 nM (active),–
CCn1c(CSc2ncccn2)nnc1SCC(=O)N1c2ccccc2CC1C (centres undefined),inactive,–
O=c1cc(CO)oc(CN2CCC(Cc3ccccc3)CC2)c1O,inactive,–
COc1ccc(OCC(=O)OCCN(C)C)cc1,inactive,–
COc1cc(-c2noc(C3CCCN(S(=O)(=O)c4cccc(Cl)c4)C3)n2)cc(OC)c1OC (centres undefined),inactive,–
CCN1C(=O)/C(=C2\SC(N3CCCCC3)=NC2=O)c2ccccc21,18 nM (active),–
Cc1ccc(S(=O)(=O)N2CCN(C(=O)CCC(=O)NC3CCCc4ccccc43)CC2)cc1 (centres undefined),inactive,–
CCC(C)(C)n1nnnc1C(c1cccs1)N1CCN(Cc2ccccc2)CC1 (centres undefined),inactive,–
CN1CCc2c(sc3c2c(NCc2ccco2)nc2nnnn23)C1,380 nM (active),–
O=CN1CCN(C2CC(=O)N(c3ccc4c(c3)OCO4)C2=O)CC1 (centres undefined),inactive,–

Compound,max dye-equivalent concentration,outcome
COc1ccccc1C(=O)Oc1ccc(N2C(=O)CCC2=O)cc1,inactive,–
CCC(=O)Nc1cccc(NC(=O)c2cccnc2)c1,inactive,–
Nn1c(SCC(=O)NC(=O)NC2CCCC2)nnc1-c1ccccc1F,inactive,–
CCn1c(=N)n(CC(=O)c2cccc(OC)c2)c2ccccc21,inactive,–
COc1ccccc1-c1nc(N2CCN(C)CC2)c2ccccc2n1,inactive,–
CCOC(=O)c1cnc(SCC(=O)NCc2ccco2)nc1N,inactive,–
CCN(CC(=O)Nc1ccc2c(c1)OCCO2)Cc1cc(=O)oc2cc(C)c(C)cc12,inactive,–
CCCOC(=O)C1=C(C)NC2=C(C(=O)C(C(=O)OC)C(C)C2)C1c1ccc(N(C)C)cc1 (centres undefined),23 nM (active),–
Cn1cc(-c2nc3cncnc3n(-c3ccccc3)c2=O)c2ccccc21,inactive,–
CN(C(=O)COc1nnc(-c2cccs2)c(-c2cccs2)n1)c1ccccc1,inactive,–
CCCOC(=O)Cc1c(O)c2ccccc2[nH]c1=O,inactive,–
O=C(NCCSc1ccccc1)c1ccco1,inactive,–
CCCC(=O)Nc1cccc(-c2cn3ccsc3n2)c1,inactive,–
Cn1c(CC(=O)Nc2ccccc2)nnc1SCC(=O)c1ccccc1,inactive,–
COc1ccc(-c2nnc(SC(C)C#N)o2)cc1 (centres undefined),inactive,–
COCCNC(=O)C(c1ccc(C)o1)N(Cc1cccs1)C(=O)c1snc(C(N)=O)c1N (centres undefined),110 nM (active),–
CCc1cc(=O)oc2cc(C)cc(OC(C)C(=O)O)c12 (centres undefined),82 nM (active),–
COCCOC(=O)C1=C(C)NC(=O)CC1c1cc2c(cc1Br)OCO2 (centres undefined),inactive,–
O=C(NCc1cccs1)C1CCN(S(=O)(=O)c2ccc3c(c2)OCCO3)CC1,inactive,–
O=C(CNCCO)NC12CC3CC(CC(C3)C1)C2,inactive,–
Cc1nc(Nc2ccc3c(c2)OCCO3)c2nnn(Cc3ccccc3Cl)c2n1,640 nM (active),–
CC(=O)OCc1cc2cc(C)ccc2[nH]c1=O,inactive,–

Compound,max dye-equivalent concentration,outcome
COC(=O)Nc1nc2ccc(Sc3ccccc3)cc2[nH]1,14 nM (active),–
O/N=C1\CC2(Cc3nonc31)OCCO2,inactive,–
COc1ccc2[nH]cc(CCNc3nc(-c4cccc(NS(C)(=O)=O)c4)nc4ccccc34)c2c1,inactive,–
Cc1cccc(-c2noc(-c3ccc(F)cc3)n2)c1,inactive,–
CCCN1CC=C2C(C#N)=C(N)C(C#N)(C#N)C(c3cc(OC)ccc3OC)C2C1 (centres undefined),120 nM (active),–
C=CCN(c1ccc(C(N)=O)cc1)S(C)(=O)=O,inactive,–
O=c1c(-c2ccc(F)cc2)nc2cnc(N3CCOCC3)nc2n1-c1ccccc1,23 nM (active),–
Cc1ccc(-c2noc(-c3ccccc3C(=O)NCC3CCCO3)n2)cc1 (centres undefined),inactive,–
Cc1cc2c(=O)n(C)c(SCC(=O)c3cc4ccccc4o3)nc2s1,inactive,–
COc1ccccc1CNC(=O)C1CCN(c2nc3ccccc3o2)CC1,inactive,–
COc1cc(NC(=O)N2CCOCC2)cc(OC)c1,inactive,–
CSc1ccc(-c2c(C#N)c(N)nc3c2c(C)nn3-c2ccccc2)cc1,360 nM (active),–
CC(=O)N1CCC(C(=O)Nc2nc(-c3ccccc3)ns2)CC1,1800 nM (active),–
CCOCC(=O)Nc1sc2c(c1C(=O)OCC)CCCC2,inactive,–
O=C1c2ccccc2C(=O)N1CCc1nn[nH]n1,inactive,–
c1ccc2c(NCC3CCCO3)nc(-c3ccncc3)nc2c1 (centres undefined),inactive,–
Nc1ccc(-c2nnc(-c3ccc(-c4ccccc4)cc3)o2)cc1,170 nM (active),–
O=C(NCCc1ccccn1)c1ccc(COc2ccccc2)o1,inactive,–
CCCCNc1nc2ccccc2nc1NS(=O)(=O)c1cccs1,45 nM (active),–
CCOC(=O)N1CCN(C(=O)CN(C2CCCCC2)S(C)(=O)=O)CC1,inactive,–
